Records with an inconclusive call do not appear. Calls of active or inactive are those of the source. Calls follow the shape of the dose curve; as a rule, active = well fitted curve in the direction sought with a large enough effect; inconclusive = small, poorly fitted or top-dose-only effect, or another doubt; inactive = no such curve, though single readings can be large or run the other way.
These molecules were tested against Protein phosphatase 1D (Homo sapiens) (UniProt O15297) (assay: Rhodamine-PBP qHTS Assay for Modulators of WT P53-Induced Phosphatase 1 (WIP1) (AID 1347425)). Conditions: recombinant WIP1, Rhodamine-PBP phosphate fluorescence, real-time; series mostly up to 57.5 µM.
Text: Assay Provider (PI): Nathan Coussens Ph.D.
National Center for Advancing Translational Sciences (NCATS), Rockville, MD
National Institute of Health (NIH), Bethesda, Maryland
WT P53-Induced Phosphatase 1 (WIP1) is a member of the magnesium-dependent serine/threonine protein phosphatase (PPM) family and is induced by P53 in response to DNA damage. In several human cancers, the WIP1 protein is overexpressed, which is generally associated with a worse prognosis. Although WIP1 is an attractive therapeutic target, no potent, selective, and bioactive small-molecule modulator with favorable pharmacokinetics has been reported. Phosphatase enzymes are among the most challenging targets for small molecules because of the difficulty of achieving both modulator selectivity and bioavailability. Another major obstacle has been the availability of robust and physiologically relevant phosphatase assays that are suitable for high-throughput screening.
Here, we describe two orthogonal biochemical WIP1 activity assays that utilize phosphopeptides from native WIP1 substrates. We optimized a RapidFire MS assay to quantify the enzymatically dephosphorylated peptide reaction product in a 384-well format. Additionally, a redshifted Rhodamine-PBP fluorescence assay was optimized in a 1,536-well format to enable real-time WIP1 activity measurements through the detection of the orthogonal reaction product, Pi. We validated these two optimized assays by quantitative high-throughput screening against the National Center for Advancing Translational Sciences (NCATS) Pharmaceutical Collection and used secondary assays to confirm and evaluate inhibitors identified in the primary screen.
SEQUENCE No. (e.g., 1, 2, 3, etc.); […] (e.g., Cells, Incubation, Reagent, etc.); VALUE; DESCRIPTION
1; Reagent; 3 uL; WIP1 (6.7 nM), Rh-PBP (13.3 uM), columns 1-48
3; Library Compounds; 23 nL; NCATS Pharmaceutical Collection, column 5-48
4; Control Compounds; DMSO in column 2, GSK2830371 (57.5 uM, final) in 3-fold serial dilutions in column 3, GSK2830371 (1.15 uM, final) in column 4
5; Time; 1 hr; incubation
6; Detection; fluorescence (f0); ViewLux, excitation filter = 525 nm, emission filter = 598 nm
7; Reagent; 1 uL; VEPP-pS-QETFS (40 uM), columns 2-48
8; Detection; fluorescence (f1); ViewLux, excitation filter = 525 nm, emission filter = 598 nm
NOTES (numbers refer to sequence above)
1 & 2; Black medium binding Greiner 1536-well plates (# 789176-F); assay buffer: 50 mM Tris-HCl pH 7.5, 30 mM MgCl2, 1mM TCEP, 0.1 mM EGTA, 75 ug/mL BSA; dispensed with a BioRaptr liquid handler (Beckman Coulter).
3 & 4; Kalypsys pintool (equipped with 1536 pinhead, Wako USA) transfer. Tip wash sequence: DMSO, methanol, 3 sec vacuum dry.
5; Room temperature incubation.
7; VEPPL-pS-QETFS in assay buffer dispensed with a BioRaptr; final reaction conditions: 5 nM WIP1, 10 uM VEPPL-pS-QETFS, 10 uM Rh-PBP, 50 mM Tris-HCl pH 7.5, 30 mM MgCl2, 1 mM TCEP, 0.1 mM EGTA, 75 ug/mL BSA.
8; Measurement taken at 1 min intervals for 11 min. Delta readout = f1 - f0.

Sequence of Protein phosphatase 1D (Homo sapiens) (O15297 whole entry, looked up): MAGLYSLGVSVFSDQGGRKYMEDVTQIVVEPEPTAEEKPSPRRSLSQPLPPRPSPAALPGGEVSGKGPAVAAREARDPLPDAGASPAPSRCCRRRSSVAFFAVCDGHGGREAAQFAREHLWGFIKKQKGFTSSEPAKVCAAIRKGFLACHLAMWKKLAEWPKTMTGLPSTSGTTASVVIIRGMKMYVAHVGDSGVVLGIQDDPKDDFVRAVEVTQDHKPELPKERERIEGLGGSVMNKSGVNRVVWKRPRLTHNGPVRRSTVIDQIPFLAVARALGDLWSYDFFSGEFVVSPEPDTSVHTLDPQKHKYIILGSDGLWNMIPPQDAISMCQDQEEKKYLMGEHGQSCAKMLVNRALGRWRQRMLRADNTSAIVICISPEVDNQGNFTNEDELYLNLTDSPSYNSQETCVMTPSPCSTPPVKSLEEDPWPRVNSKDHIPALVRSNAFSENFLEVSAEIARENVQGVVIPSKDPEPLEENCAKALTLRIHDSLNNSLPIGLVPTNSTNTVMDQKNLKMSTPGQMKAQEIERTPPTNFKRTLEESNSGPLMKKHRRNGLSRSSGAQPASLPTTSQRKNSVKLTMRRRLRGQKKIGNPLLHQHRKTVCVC

**Q.** How did the outcome turn out when CCCC(C)(COC(N)=O)COC(=O)NC(C)C (stereo not given) was run?
**A.** inactive

**Q.** With CN(C)CCc1ccc(O)cc1 as the molecule, how does the outcome read?
**A.** inactive

**Q.** How did the outcome turn out when Oc1cccc2cccnc12 was run?
**A.** inactive

**Q.** For CCC(COC(=O)c1cc(OC)c(OC)c(OC)c1)(c1ccccc1)N(C)C (stereo not given), which outcome is on record?
**A.** inactive

**Q.** For CCC(=O)C(CC(C)N(C)C)(c1ccccc1)c1ccccc1 (stereo not given), which outcome is on record?
**A.** inactive

**Q.** Cc1ccc2c(c1)C1CN(C)CCC1N2 (stereo not given) was tested. Which outcome did it give?
**A.** inactive

**Q.** With COc1ccccc1N1CCNCC1 as the molecule, how does the outcome read?
**A.** inactive

**Q.** N[C@@H](Cc1ccc(N(CCCl)CCCl)cc1)C(=O)O was tested. Which outcome did it give?
**A.** inactive

**Q.** Clc1cccc(N2CCNCC2)c1 was tested. Which outcome did it give?
**A.** inactive

**Q.** Which outcome does the source give for CCC(C(N)=O)N1CCCC1=O (stereo not given) here?
**A.** inactive

**Q.** For O=[N+]([O-])c1cc([As](=O)(O)O)ccc1O, which outcome is on record?
**A.** inactive

**Q.** Which outcome does the source give for C[C@]12C/C(=C/O)C(=O)C[C@@H]1CC[C@@H]1[C@@H]2CC[C@@]2(C)[C@H]1CC[C@]2(C)O here?
**A.** inactive

**Q.** C=C(C)[C@H]1Cc2c(ccc3c2O[C@@H]2COc4cc(OC)c(OC)cc4[C@@H]2C3=O)O1 was tested. Which outcome did it give?
**A.** inactive

**Q.** With C=C1CC[C@@]2(O)[C@H]3Cc4ccc(O)c5c4[C@@]2(CCN3CC2CC2)[C@H]1O5 as the molecule, how does the outcome read?
**A.** inactive

**Q.** Which outcome does the source give for CCN(CC)C(=O)N[C@@H]1C=C2c3cccc4[nH]cc(c34)C[C@@H]2N(C)C1 here?
**A.** inactive

**Q.** With O=C1NCN(c2ccccc2)C12CCN(CC1COc3ccccc3O1)CC2 (stereo not given) as the molecule, how does the outcome read?
**A.** inactive

**Q.** How did the outcome turn out when CCC1(C2=NCCN2)Cc2ccccc2O1 (stereo not given) was run?
**A.** inactive

**Q.** CC1NCCOC1c1ccccc1 (stereo not given) was tested. Which outcome did it give?
**A.** inactive

**Q.** With O=c1[nH]c2ccccc2n1CCCN1CCC(n2c(=O)[nH]c3cc(Cl)ccc32)CC1 as the molecule, how does the outcome read?
**A.** inactive

**Q.** For CC[N+]1(C)CCCC(OC(=O)C(O)(c2ccccc2)c2ccccc2)C1 (stereo not given), which outcome is on record?
**A.** inactive

**Q.** Which outcome does the source give for C#CCN(C)[C@H](C)Cc1ccccc1 here?
**A.** inactive

**Q.** How did the outcome turn out when CCN(CC)CCOC(=O)C(O)(c1ccccc1)c1ccccc1 was run?
**A.** inactive

**Q.** For C#CCOC(C(=O)OCCN(C)C)(c1ccccc1)c1ccccc1, which outcome is on record?
**A.** inactive

**Q.** Which outcome does the source give for CCOP(=S)(OCC)Oc1cc(C)nc(C(C)C)n1 here?
**A.** inactive

**Q.** With O=C(NC(O)C(Cl)(Cl)Cl)NC(O)C(Cl)(Cl)Cl (stereo not given) as the molecule, how does the outcome read?
**A.** inactive

**Q.** For NCC1(CC(=O)O)CCCCC1, which outcome is on record?
**A.** inactive

**Q.** Which outcome does the source give for Cn1cc(C2=C(c3cn(C4CCN(Cc5ccccn5)CC4)c4ccccc34)C(=O)NC2=O)c2ccccc21 here?
**A.** inactive

**Q.** How did the outcome turn out when CCCN1CCC[C@@H]2Cc3[nH]ncc3C[C@H]21 was run?
**A.** inactive

**Q.** With FC(F)(F)c1cccc(C2=CCN(CCc3ccc4ccccc4c3)CC2)c1 as the molecule, how does the outcome read?
**A.** inactive

**Q.** Which outcome does the source give for COc1ccc2c(c1OC)CN1CCc3cc4c(cc3C1C2)OCO4 (stereo not given) here?
**A.** inactive

**Q.** For NN=C(N)N, which outcome is on record?
**A.** inactive

**Q.** How did the outcome turn out when OCCOc1ccccc1 was run?
**A.** inactive

**Q.** Which outcome does the source give for C=C1C[C@@H]2[C@H](CC[C@]3(C)C(=O)CC[C@@H]23)[C@@]2(C)C=CC(=O)C=C12 here?
**A.** inactive

**Q.** With CC(=O)Nc1cc([As](=O)(O)O)ccc1O as the molecule, how does the outcome read?
**A.** inactive

**Q.** For C[C@]12CC[C@H]3[C@@H](CCC4=CC(=O)CC[C@@H]43)[C@@H]1CC[C@@H]2OC(=O)CCc1ccccc1, which outcome is on record?
**A.** inactive

**Q.** For Cc1ncc(CNC(=O)N(CCCl)N=O)c(N)n1, which outcome is on record?
**A.** inactive

**Q.** With CCN(CC)CCN1C(=O)CN=C(c2ccccc2F)c2cc(Cl)ccc21 as the molecule, how does the outcome read?
**A.** inactive

**Q.** For CN1CCN(C(=O)O[C@H]2c3nccnc3C(=O)N2c2ccc(Cl)cn2)CC1, which outcome is on record?
**A.** inactive

**Q.** For CCN(C(C)=O)c1cccc(-c2ccnc3c(C#N)cnn23)c1, which outcome is on record?
**A.** inactive

**Q.** With CC(C)(N)Cc1ccc(Cl)cc1 as the molecule, how does the outcome read?
**A.** inactive

— PubChem BioAssay (NCATS)
